From PubChem BioAssay
HT1080 IDH1KD tx: HT-1080 IDH1 knockdown cell toxicity (counter line) | HT-1080 IDH1 knockdown viability, ATP luminescence, 48 h | Potency, µM (titrated, usually from 46.1 µM), hits mostly cytotoxic | 2% of 360,000 active | AID 686971
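Assay cells: HT-1080 with IDH1 knockdown, 750 per well, RPMI/5% FBS. Exposure: 48 h at 37 °C following 2 h pre-incubation. Read: CellTiter-Glo luminescence; fitted concentration-response, curve class assigned.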
TDP1 cell CPT: growth inhibition of DT40 Tdp1-/-;hTDP1 cells with camptothecin (screen for TDP1 inhibitors); AID 686979; Potency, µM (top dose mostly 46.2 µM), hits mostly inhibitors; chicken DT40 Tdp1-/-;hTDP1 cells + 20 nM CPT, ATP luminescence, 48 h; 12% of 420,000 active; note: nearly all actives have a fitted effect of over 55% in size
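Cell growth measured by CellTiter-Glo luminescence after a minimum 48 h, 37 C compound exposure with 20 nM CPT in Tdp1-knockout DT40 cells stably expressing hTDP1, seeded 400/well; qHTS titration format.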
KB-3-1 tox: KB-3-1 parental cell cytotoxicity; KB-3-1 viability, CellTiter-Glo ATP luminescence, 72 h; Potency, µM (highest dose often 46.1 µM), actives largely listed as cytotoxic; 1.4% of 400,000 active; AID 1347075; note: nearly all actives have a fitted effect of over 60% in size
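Luminescent ATP read-out (CellTiter-Glo) measures survival of drug-naive KB-3-1 cells after 72 h compound exposure at 37 °C. Titration series was screened from lowest to highest concentration, with DMSO vehicle plates as background controls.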
HT1080NT lethal: kills 2HG-producing HT-1080-NT fibrosarcoma cells; HT-1080-NT fibrosarcoma viability, CellTiter-Glo ATP luminescence, 48 h; Potency, µM (highest dose often 46.1 µM), hits mostly cytotoxic; 1.6% of 360,000 active;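 note: NT is the 2HG producing partner of a matched IDH1 knockdown line; nearly all actives have a fitted effect of over 55% in size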
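HT-1080-NT; 750 cells/well; 5% FBS RPMI; 48 h compound, 37 degrees C; CellTiter-Glo luminescence; curve fitting and curve-class assignment.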
KB-V1 cytotox: KB-V1 MDR subline cytotoxicity; AID 1347076; KB-V1 MDR cells viability, CellTiter-Glo, 72 h; Potency, µM (highest dose often 46.1 µM), actives largely listed as cytotoxic; 3.4% of 400,000 active; note: nearly all actives have a fitted effect of over 60% in size
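Following 72 h at 37 degrees C with compound, KB-V1 cell viability was read by CellTiter-Glo luminescence, medium being phenol-red-free DMEM plus 10% FBS; concentration-response parameters came from normalized, curve-fitted qHTS data.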
TDP1 cell noCPT: qHTS for Inhibitors of human tyrosyl-DNA phosphodiesterase 1 (TDP1): qHTS in cells in absence of CPT. DT40 Tdp1-/- hTDP1 cells, no CPT, ATP luminescence, 48 h. Potency, µM (doses to about 46.2 µM), hits mostly inhibitors. 15% of 420,000 active; note: nearly all actives have a fitted effect of over 55% in size
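Readout: luminescence from CellTiter-Glo after 30 min in the dark at RT. Cells: DT40 Tdp1-/- with stable hTDP1, 400/well. Exposure: compounds alone, ≥48 hr, 37 °C.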
Hits are given with their value; . = inactive; ? = inconclusive; / = not tested or not shown; ! = a repeat was not active; [ ] = dose if it differs, or a comment. Hits are enriched below; roughly 19% of the tested compounds scored in any of these assays. Calls come from the whole dose curve; as a rule, active = well fitted curve in the direction sought with a large enough effect; inconclusive = small, poorly fitted or top-dose-only effect, or another doubt; inactive = no such curve, though single readings can be large; an effect the other way counts as inactive or inconclusive.

SMILES	HT1080 IDH1KD tx	TDP1 cell CPT	KB-3-1 tox	HT1080NT lethal	KB-V1 cytotox	TDP1 cell noCPT
COc1ccc(OC)c(-c2csc(NC(=O)CSc3ccc([N+](=O)[O-])cc3)n2)c1	.	?	.	.	?	16µM
COc1ccc(CCC(=O)NCc2nc3cccnc3n2Cc2ccc(OC)cc2)cc1	/	.	/	/	/	.
O=C1CC[C@@H](OCc2ccccc2)CCN1CC[C@H](Sc1ccccc1)c1ccccc1	.	15.8µM	.	.	?	18.4µM
COc1ccc(NC(=O)c2oc3ccccc3c2NC(=O)Cc2cccs2)c(OC)c1	/	?	.	/	.	?
CC1CN(C(=O)c2ccc(NS(=O)(=O)c3ccc(C(C)(C)C)cc3)cc2)CC(C)O1 (configuration not stated)	.	15µM	.	.	.	9.2µM
CCOc1ccccc1NC(=O)CSc1nnc(CCC(=O)Nc2ccccc2F)n1C	.	.	.	.	.	.
C[N+]1(Cc2ccccc2)CCC(C(=O)OCC2CCCC2)CC1 (configuration not stated)	/	?	/	/	/	21µM
Cc1cc(C)n2cc(CSc3nncn3C)nc2n1	.	.	.	.	.	.
CCNC(=O)N(CC)C[C@H]1N[C@@](Cc2ccccc2)(C(=O)OC)[C@H]2C(=O)N(Cc3ccccc3)C(=O)[C@@H]12	.	.	.	.	.	.
O=c1cnn(Cc2ccc(F)cc2)c2ccccc12	.	?	.	.	.	?
CNS(=O)(=O)c1cn(CC(=O)Nc2ccc(F)cc2F)cc1S(=O)(=O)NC	/	.	.	/	.	.
O=C1c2ccccc2C(c2nnnn2C2CCCCC2)N1CCc1ccc(O)cc1 (configuration not stated)	.	.	.	.	.	?
COc1ccccc1N(CC(=O)NC(C)(C)C)C(=O)CCC(=O)Nc1nccs1	.	.	.	.	.	.
Cc1ccc(S(=O)(=O)CC(=O)Nc2nc3c(C)cc(C)cc3s2)cc1	/	?	.	/	.	?
Cc1cc(=O)n(Cc2ccc(F)cc2Cl)c2c1c(C)nn2-c1ccccc1	/	.	.	/	.	.
Cc1nnc(SCC(=O)Nc2nsc(-c3ccc(C(C)(C)C)cc3)n2)s1	.	.	.	.	.	.
O=C(O)C1C2CCC(CC2)C1C(=O)N1CCN(Cc2ccc(F)cc2)CC1 (configuration not stated)	.	.	.	.	.	.
COC(=O)CNC(c1ccccc1Cl)c1cc(Br)ccc1NS(=O)(=O)c1ccc(C)cc1 (configuration not stated)	.	?	?	.	18µM	16µM
CCOC(=O)C1(CCCc2ccccc2)CCN(C2CCN(C(C)=O)CC2)CC1	.	?	.	.	.	?
CSc1ncnc2c1ncn2CCCNc1ccc(C)c(C)c1	.	?	.	.	.	21µM
Cc1ccc(S(=O)(=O)N(CC(O)Cn2c3ccccc3c3ccccc32)c2cccc(C(=O)NCCO)c2)cc1 (configuration not stated)	/	/	?	/	.	/
O=C(NC(=S)NN1CCCCC1c1cccnc1)c1ccc(Cl)cc1Cl (configuration not stated)	.	?	?	?	.	25.9µM
COc1cccc(S(=O)(=O)N2C[C@H](O)COC[C@H]3O[C@@H](CC(=O)N4CCN(C)CC4)CC[C@@H]32)c1	.	.	.	.	.	.
Cn1c(/N=C(\N)c2ccccc2)nc2ccccc21	.	?	.	.	.	?
CC(=O)c1cc(CN2CCN(CCC(C)C)C(CCO)C2)cs1 (configuration not stated)	.	16µM	.	.	.	?
SMILES	HT1080 IDH1KD tx	TDP1 cell CPT	KB-3-1 tox	HT1080NT lethal	KB-V1 cytotox	TDP1 cell noCPT
COC(=O)c1ccc(NC(=O)CN(c2cccc(C(F)(F)F)c2)S(C)(=O)=O)cc1	/	23µM	.	/	.	4.6µM
COc1cc(SC)ccc1C(=O)Nc1ccc2c(c1)OCCO2	?	?	.	1.8µM	?	?
CN(CCc1ccccc1)C1CCCN(S(=O)(=O)CC(F)(F)F)C1 (configuration not stated)	.	.	.	.	?	.
COc1ccccc1NC(=O)C(C)OC(=O)CCNS(=O)(=O)c1ccc(C)c(C)c1 (configuration not stated)	.	?	.	.	?	?
Cc1ccc2c(c1)Cc1c(nc(-c3ccc(F)cc3)nc1SCC(=O)N1CCCCC1)O2	/	.	.	/	.	.
CN(CC(=O)Nc1ccccc1C(=O)N1CCCC1)S(=O)(=O)c1ccc(Cl)cc1	.	.	.	.	7.3µM	.
CCc1ccc(-c2cn3c(n2)sc2cc(C(=O)NCCc4ccc(OC)cc4OC)ccc23)cc1	/	23µM	/	/	/	16µM
CSc1ccc(-c2ccc(C(=O)NCC3CCCO3)c(N3CCC(O)CC3)n2)cc1 (configuration not stated)	/	.[9.04 µM]	/	/	/	.
COc1cc(OC)c(NC(=O)C(=O)CC(=O)c2ccc(C)cc2C)cc1Cl	.	4.61µM	?	.	?	2.59µM
Cc1nn(C2CCS(=O)(=O)C2)c(C)c1CN(C)C(=O)c1ccc(F)cc1 (configuration not stated)	.	.	.	.	.	.
CCOC(=O)c1cnc2ccc(C(=O)OC)cc2c1Nc1ccc(N2CCOCC2)cc1	/	10µM	.	/	?	12µM
COc1cc(NC(=S)Nc2cccc(Cl)c2Cl)c(OC)cc1Cl	.	.	.	.	.	.
S=C(Nc1ccc(Cl)cc1)NC1CC2CCC(C1)N2Cc1ccccc1 (configuration not stated)	18µM	23µM	?	?	?	16µM
O=[N+]([O-])c1cc([N+](=O)[O-])c(N2CCOCC2)cc1NCc1ccccc1	.	8.2µM	.	.	.	18.4µM
Cc1ccc(NC(=O)c2ccc(NCCc3ccccc3)c([N+](=O)[O-])c2)cc1F	.	?	?	.	.	?
O=C(NCCCN1CCCCCC1)[C@@H](c1ccccc1)C1CCCCC1	/	11µM	/	/	/	11µM
Cc1ccc(SC(=O)c2c(C)noc2-c2cc(C)on2)cc1	?	18.4µM	.	.	.	9.2µM
C[C@@H]1CN([C@@H](C)CO)S(=O)(=O)c2ccc(-c3cccc(C#N)c3)cc2O[C@@H]1CN(C)C(=O)c1ccc(F)cc1	.	?	.	.	.	21µM
COc1cccc(-c2cnc(C(O)c3cc(Cl)cc(Cl)c3)[nH]2)c1 (configuration not stated)	?	23µM	.	?	.	?
O=C1CC(=Nc2ccccc2)NN1c1ccccc1	?	.	?	18.4µM	.	.
COc1ccc(OC)c(NC(=O)CSc2n[nH]c(-c3ccccc3Cl)n2)c1	/	10µM	.	/	?	?
Cc1ccc(OCC(=O)NNC(=O)C2CSC3(C)CCC(=O)N23)cc1 (configuration not stated)	.	.	.	.	.	.
COc1ccc(C(=O)CN2C(=O)C(C)(C)Oc3ccc(C(=O)N4CCCCCC4)cc32)cc1	.	?	.	.	18µM	?
CCCc1cc(=O)[nH]c(SCC(=O)c2c(N)n(C3CC3)c(=O)[nH]c2=O)n1	?	?	16µM	?	.	.
